Pf growth 96h: Primary qHTS for delayed death inhibitors of the malarial parasite plastid, 96 hour incubation; 320,000 tested, 6.9% active; P. falciparum luciferase reporter growth, 96 h; AID 504834, 2011; Potency, µM (highest dose often 28.7 µM), usual class: inhibitors
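Parasite growth measured via integrated firefly luciferase reporter in P. falciparum. Infected erythrocytes at 2% hematocrit, 0.05% parasitemia final were treated 96 hours at 37 C under 5% CO2, and luminescence was read.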
Shiga inhibitor: A qHTS for Small Molecule Inhibitors of Shiga Toxin. Vero cells, Shiga toxin protein synthesis inhibition reporter. 290,000 tested, 9.2% active. AID 2315, 2010. inhibition, % at 38.7 µM; in the data active means inhibition mostly above about 28%, no sharp cut-off; inactive means mostly below about 43%
Pf growth 48h: Primary qHTS for delayed death inhibitors of the malarial parasite plastid, 48 hour incubation. P. falciparum luciferase growth in erythrocytes, 48 h. Potency, µM (top dose mostly 28.7 µM), usual class: inhibitors. 310,000 tested, 5.9% active
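Luciferase-expressing P. falciparum in infected erythrocytes (2% hematocrit, 0.1% parasitemia final) in RPMI 1640/0.5% Albumax were exposed to compound for 48 hours at 37 C, 5% CO2; growth read as luminescence.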
HCMV antiviral: qHTS Assay for inhibitors of the human cytomegalovirus (HCMV). HFF cells, HCMV-luciferase reporter, 72 h; hits give low values. AID 1259415, 2018. activity change, negative = inhibition, % at 57.5 µM. 410,000 tested, 4.5% active; in the data active means activity change below about -60%; inconclusive means no clear call, values can overlap the other calls; inactive means above about -39%
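Cell-based, HFFs, 1000 cells/well, 16 h 37C; cpds in DMSO + HCMV-luc, MOI 1 PFU/cell; 72 h 37C; OneGlo luminescence after 5 min RT; norm. to buffer vs Salinomycin 10uM.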
Cycloheximide cs: Cycloheximide Counterscreen for Small Molecule Inhibitors of Shiga Toxin; cell reporter, cycloheximide protein synthesis inhibition counterscreen; max response, %; 300,000 tested, 12% active; in the data active means max response mostly above about 13%, no sharp cut-off; inactive means mostly below about 14%; further: read at 38.3 µM for the half of the compounds with a filed dose
HCV inhibitor: qHTS Assay for Inhibitors of Hepatitis C Virus (HCV) | 340,000 tested, 3.4% active | AID 651820, 2012 | Huh7.5.1 HCVcc-Cre infection, luciferase reporter, 44 h | Potency, µM (top dose mostly 41.8 µM), most hits filed as inhibitors
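Seed cells (1,000/well) for 4 h; treat with compound and infect with HCVcc-Cre, moi about 0.5. Incubate 44 h, then detect luciferase activity.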
A number is an active result; n = inactive; u = inconclusive; x = no result shown. The list is not random: actives were taken first. Their share in the collection is about 21%. Unless noted, the call rests on the fitted dose curve; in most records, active means well fitted inhibition curve with a large enough effect; inconclusive means small, poorly fitted or top-dose-only effect, or another doubt; inactive means no such curve, though single readings can be large or run the other way.

SMILES | Pf growth 96h | Shiga inhibitor | Pf growth 48h | HCMV antiviral | Cycloheximide cs | HCV inhibitor
Cc1ccc(C)c(-n2c(-c3ccc(Br)cc3)csc2=NC(=O)c2ccccc2F)c1 | 0.23µM | n | 0.41µM | n | n | 3.2µM
O=C(Nc1cccc(Cl)c1)Nc1ccccc1C(=O)O | n | 47 | n | n | 24 | n
OC1(C#Cc2c(-c3ccsc3)oc3ccc(N4CCOCC4)cc23)CCCCC1 | x | x | x | n | x | 5.6µM
CCOP(=O)(OCC)C(Nc1ccccn1)c1ccc(F)cc1 (stereo unspecified) | n | n | n | -69.6 | n | n
CN(Cc1ccccc1)C(=O)CCC1CCN(S(C)(=O)=O)CC1 | 12µM | n | n | n | n | n
CC(=O)Oc1ccc2c(=O)c(Oc3ccccc3[N+](=O)[O-])coc2c1 | n | n | n | n | n | n
CCNc1nc(OCCNC(C)=O)nc(N(C)C)n1 | 1.5µM | n | n | n | n | n
Cc1ccc(NC(=O)c2snc3c(=O)[nH]cnc23)cc1C | n | n | x | x | n | x
O=C(NC(C(=O)c1ccccc1)N1CCOCC1)c1ccccc1 (stereo unspecified) | 10.4µM | n | n | n | 15.7 | n
O=C(NCc1cccs1)C1CCN(C(=O)N2CCOc3ccc(Cl)cc32)CC1 | x | x | x | n | x | x
CCN(C[C@H]1N[C@@](C)(C(=O)OC)[C@H]2C(=O)N(Cc3ccccc3)C(=O)[C@@H]12)S(=O)(=O)c1ccccc1 | x | x | x | n | x | n
O=C(N[C@@H](Cc1ccccc1)C(=O)O)c1cccnc1 | 2.94µM | n | x | n | n | n
CCCCCCCNC(=O)C1(CC2CC(c3ccc(Cl)cc3)=NO2)CCN(C(=O)c2cc(OCC)c(OCC)c(OCC)c2)CC1 (stereo unspecified) | 0.33µM | n | 1.2µM | n | n | n
COc1ccc(S(=O)(=O)N2CCC(CN3C(=O)c4cccc5cccc(c45)C3=O)CC2)cc1 | 1.47µM | n | u | n | n | u
CN1CCc2nc(SCC(=O)Nc3ccc(OC(F)(F)F)cc3)c(C#N)c(-c3cccs3)c2C1 | n | n | n | n | n | 13µM
CC1(c2nnc(Cc3ccccc3)o2)CC(c2ccc([N+](=O)[O-])cc2)=NO1 (stereo unspecified) | n | n | n | n | n | u
CCCOc1ccc(NC(=O)CC2C(=O)N(Cc3ccccc3)C(=S)N2Cc2cccs2)cc1 (stereo unspecified) | u | n | u | n | 22 | u
N#CC1(NC(=O)COc2ccc3ccc(=O)oc3c2)CCCCC1 | n | x | n | n | x | u
C/C(=N\NC(=O)c1ccc2c(c1)OCO2)c1ccc2c(c1)OCO2 | n | 62 | n | n | 35 | n
CN1CCN(CCCNC(=O)C2CC(=O)N(C3CCCCC3)C2)CC1 (stereo unspecified) | n | n | n | n | n | n
FC(F)(F)c1nnc(-c2ccccc2)nc1Sc1ccccc1 | 13.1µM | n | u | n | n | u
C/C(=N\NC(=O)c1nnn(-c2nonc2N)c1CN(C)c1ccccc1)c1ccccn1 | 5.22µM | n | 13.1µM | x | n | 4.47µM
CC1(C(=O)N2CCCCC2)CCN1C(=O)C1(c2ccccc2)CC1 (stereo unspecified) | x | x | x | n | x | x
C=CCn1cccc(C(=O)Nc2ccc(OC)c(Cl)c2)c1=O | n | 54 | n | x | 24 | n
Cc1ccccc1NC(=O)c1onc2c1CCCC2 | n | 123.0 | n | n | 49.0 | n
SMILES | Pf growth 96h | Shiga inhibitor | Pf growth 48h | HCMV antiviral | Cycloheximide cs | HCV inhibitor
O=C(NC(=S)Nc1ccc([N+](=O)[O-])cc1O)C1CCCCC1 | n | n | u | n | n | n
N=c1c2c(ncn1CCCO)Oc1cc(O)ccc1C2c1ccccc1 (stereo unspecified) | u | n | u | n | n | n
O=C1CC2(CCN(C(=O)c3cccc(Br)c3)CC2)Oc2ccccc21 | u | x | u | n | x | n
COc1cc(O)cc2c1C(=O)OC(C)CCCC(=O)CCC/C=C\2 (stereo unspecified) | n | n | n | n | n | n
CN(C)c1ccc(-c2csc(C(O)(c3ccccc3)C(F)(F)F)n2)cc1 (stereo unspecified) | x | x | x | n | x | x
COc1ccc(OC)c(NC(=O)CCc2c(C)nn(-c3ccc(N4CCCC4)nn3)c2C)c1 | x | x | x | n | x | x
CC1CC(NC(=O)Cc2ccc(Br)cc2)CC(C)(C)C1 (stereo unspecified) | u | n | 12µM | n | n | n
COc1ccc(OC)c(NC(=O)N2CCCC(CNS(=O)(=O)c3cccs3)C2)c1 (stereo unspecified) | n | n | u | n | n | n
Cc1ccc(C(=O)Nc2cccc(C(=O)N/N=C/c3ccc(F)cc3)c2)cc1 | u | 58.4 | n | n | 26.9 | u
O=C(c1cnn2c(C(F)F)cc(-c3ccccc3)nc12)N1CCN(Cc2ccc3c(c2)OCO3)CC1 | u | n | 4.7µM | n | n | 11µM
Cc1ccc(S(=O)(=O)c2nc(-c3ccc(Cl)cc3)oc2N2CCCCCC2)cc1 | x | x | x | n | x | x
O=C(CSc1ccccn1)Nc1ccc(F)c([N+](=O)[O-])c1 | u | n | n | n | n | n
CC(C)CNC(=O)COC(=O)c1c2c(nc3ccccc13)/C(=C\c1cccs1)CC2 | x | x | x | n | x | u
CC(C)N(C)Cc1cn(C)nc1-c1ccc(Oc2ccccc2)cc1 | 5.2µM | x | n | n | n | u
O=C(Nc1ccccc1)C1CC2CCCC(C1)C2=O (stereo unspecified) | 3.7µM | n | n | n | n | n
Fc1ccc2ncc3c(-c4ccccc4)n[nH]c3c2c1 | x | x | x | n | x | x
COc1ccc(C2c3ccc4ccccc4c3Oc3ncn(Cc4ccco4)c(=N)c32)cc1OC (stereo unspecified) | u | n | 13µM | n | n | u
O=C(NCCC1=CCCCC1)c1ccc2c(c1)ncn2-c1ccc(F)c(F)c1 | x | x | x | n | x | x
Cc1ccccc1CN1CCN(C(=O)c2ccc(F)cc2)CC1 | n | n | n | n | n | n
COc1cccc(C2=NC(C)(CC(=O)NCc3cccc(O)c3)ON2C)c1 (stereo unspecified) | x | x | x | n | x | x
Cc1ccc(C)c(Cn2c(=O)n(-c3ccc(F)cc3)c(=O)c3sc4ccccc4c32)c1 | x | x | x | n | x | x
O=C(CCn1cnc2ccccc2c1=O)Nc1ccc(Cl)c(Cl)c1 | n | n | x | -74 | n | n
O=[N+]([O-])c1ccc(S(=O)(=O)N/N=C/c2ccsc2)cc1 | n | n | n | n | n | n
COc1cc(C(=O)OCc2cccc(S(=O)(=O)N3CCOCC3)c2)ccc1OCC(C)C | u | x | u | n | x | 10µM
COCCNC(=O)Cn1cc(S(=O)(=O)Cc2ccccc2Cl)c2ccccc21 | x | x | x | n | x | x
SMILES | Pf growth 96h | Shiga inhibitor | Pf growth 48h | HCMV antiviral | Cycloheximide cs | HCV inhibitor
Cc1ccc2cc(CN(Cc3ccco3)C(=O)NCc3ccccc3)c(=O)[nH]c2c1C | 12µM | n | n | n | n | u
Cc1cccc(C)c1NC(=S)NCCSc1ccc(Cl)cc1 | u | n | n | u | n | 10µM
O=C(Cn1ccccc1=O)NCc1ccc(F)cc1 | n | n | n | n | n | n
O=C(NC(=S)NCc1cccnc1)c1ccccc1 | n | n | n | n | n | n
Cc1ccc(S(=O)(=O)CCC(=O)OCC(=O)NCCc2ccccc2)cc1 | n | x | u | n | x | n
CC(Oc1ccc(Cl)cc1)C(=O)Nc1ccccc1N1CCOCC1 (stereo unspecified) | x | x | x | n | x | u

Screening results (PubChem)
